From PubChem BioAssay
This is a sample that favours compounds with a hit; in the whole collection about 5.4% have one here.
Beta apoptosis: beta cell apoptosis inhibition | INS-1E cytokine-induced death, ATP luminescence, 48 h; percent of positive-control rescue, neutral wells zero | protection from apoptosis, % (no concentration beside the values) | hit rate 0.8% among 300,000 | AID 435005;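 active = Every replicate reaches about 75%, or at least half do and their mean reaches it too, limit read from the data; inconclusive = At least half of replicates reach the limit but their mean does not; inactive = Under half of replicates reach the limit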;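 note: 0% = cytokine-treated negative control wells and 100% = positive control rescue; higher means more ATP so stronger rescue from cytokine killing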
MPTP inh: inhibitors of mitochondrial permeability transition pore; inhibition, % at 10 µM; isolated mouse mitochondria, Ca2+ swelling absorbance, 30 min; hit rate 1.4% among 360,000;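 active = inhibition of 50% or more, scaled per plate between neutral and stimulator controls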;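 note: 0% = DMSO wells given calcium and 100% = 1 mM EGTA wells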
Calb FLC: affects C. albicans growth with fluconazole. C. albicans CaCi-2 (fluconazole-resistant clinical isolate) + fluconazole, Alamar Blue growth, 48 h. growth inhibition, % (concentration not given with the values). hit rate 0.57% among 300,000;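 active = growth inhibition above about 58% in most replicates, limit read from the data, passing the limit was not always enough; inconclusive = exactly half the replicates above a set limit; inactive = most replicates below a set limit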;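 note: all wells also contain fluconazole at 8 µg/ml as a sub-toxic cotreatment; 0% = median of DMSO wells and 100% = median of geldanamycin control wells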
CSC inhib: cancer stem cell inhibition. cancer stem cell-like cells viability, luminescence. inhibition, % at 7.5 µM. hit rate 1.1% among 300,000. AID 2717; in the data active = inhibition above about 75%; inconclusive = no clear call, values can overlap the other calls; tested in HMLE shEcad cells
SKKanGAS inh: blocks kanamycin growth of S. pyogenes SKKanGAS strain. BacTiter-Glo, 6 h. inhibition, % at 7.5 µM. hit rate 1.3% among 300,000. AID 1662;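 active = mean replicate score, as percent of positive control median, at least 50; inconclusive = mean below 50 but one replicate at or above 50; inactive = mean and every replicate below 50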;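 note: strain carries kanamycin resistance gene driven by streptokinase promoter and grows in 40 µg/ml kanamycin; loss of luminescence reflects streptokinase promoter inhibition or plain growth inhibition; 0% = median of DMSO wells and 100% = positive control at its reference dose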
Mdm2 MdmX PPI: disrupts the human Mdm2-MdmX interaction | SaOS-2 split-luciferase Mdm2/MdmX complementation, luminescence | inhibition, % at 8 µM | AID 485346 | hit rate 3% among 330,000 | O15151+Q00987;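 active = inhibition of at least 50% at 8 µM in the primary screen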
Target sequence (O15151 whole entry, looked up): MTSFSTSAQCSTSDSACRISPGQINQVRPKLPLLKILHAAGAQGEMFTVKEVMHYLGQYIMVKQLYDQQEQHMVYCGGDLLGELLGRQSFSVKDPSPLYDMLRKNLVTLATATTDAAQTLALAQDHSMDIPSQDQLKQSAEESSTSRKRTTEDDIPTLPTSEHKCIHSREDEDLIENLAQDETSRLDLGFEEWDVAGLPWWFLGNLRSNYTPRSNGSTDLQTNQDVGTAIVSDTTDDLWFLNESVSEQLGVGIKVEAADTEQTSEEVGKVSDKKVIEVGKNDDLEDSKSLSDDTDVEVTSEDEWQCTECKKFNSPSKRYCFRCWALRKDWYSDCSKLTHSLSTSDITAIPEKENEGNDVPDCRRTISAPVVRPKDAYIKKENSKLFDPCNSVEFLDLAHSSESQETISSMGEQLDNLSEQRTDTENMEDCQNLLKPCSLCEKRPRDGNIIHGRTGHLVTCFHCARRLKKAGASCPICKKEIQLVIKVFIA
Target sequence (Q00987 whole entry, looked up): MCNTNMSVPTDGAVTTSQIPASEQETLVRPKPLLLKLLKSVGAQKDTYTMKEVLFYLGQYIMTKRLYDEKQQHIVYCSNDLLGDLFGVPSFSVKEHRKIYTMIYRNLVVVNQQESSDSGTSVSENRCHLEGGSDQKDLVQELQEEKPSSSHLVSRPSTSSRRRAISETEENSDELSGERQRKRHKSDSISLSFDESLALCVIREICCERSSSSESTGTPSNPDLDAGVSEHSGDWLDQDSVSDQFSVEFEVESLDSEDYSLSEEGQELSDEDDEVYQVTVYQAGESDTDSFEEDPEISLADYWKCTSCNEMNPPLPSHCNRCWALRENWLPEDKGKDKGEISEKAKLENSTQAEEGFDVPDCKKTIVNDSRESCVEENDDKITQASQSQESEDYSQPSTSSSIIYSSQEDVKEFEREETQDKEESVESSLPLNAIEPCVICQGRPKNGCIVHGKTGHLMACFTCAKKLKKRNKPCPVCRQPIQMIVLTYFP
Rh123 counter: Rhodamine 123 counter-screen of mitochondrial pore hits; inhibition, % at 10 µM; AID 624504; shares compounds with MPTP inh; isolated mitochondria, membrane potential, Rhodamine 123 fluorescence; hit rate 78% among 5,000; in the data active = inhibition above about 22%;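 note: 0% = DMSO vehicle and 100% = positive control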
MPTP swell DR: dose response confirmation of mitochondrial permeability transition pore inhibitors; shares compounds with MPTP inh; isolated mitochondria swelling, absorbance; IC50, µM; hit rate 58% among 780; in the data active = IC50 below about 20 µM
MPTP cs DR: counter-screen for mitochondrial permeability transition pore inhibitors, dose response; shares compounds with MPTP inh; isolated mitochondria counterscreen, fluorescence read-out; IC50, µM; hit rate 49% among 780; AID 651564; in the data active = IC50 below about 80 µM
An asterisk follows results filed as active; i = inactive; ? = inconclusive; . = no result shown.

SMILES | Beta apoptosis | MPTP inh | Calb FLC | CSC inhib | SKKanGAS inh | Mdm2 MdmX PPI | Rh123 counter | others
CCOC1=C2CN(S(=O)(=O)c3ccc(C)cc3)C(c3ccccc3)CC2N(S(=O)(=O)c2ccc(C)cc2)C(c2ccc(Br)cc2)C1 (configuration not stated) | . | 4 | . | . | . | . | .
CN(C)CCCN(C(=O)c1ccc(C(=O)c2ccccc2)cc1)c1nc2ccc(F)cc2s1 | 3 | 27 | -4 | 1 | 2 | 21 | .
O=C(Nc1cccc(F)c1)c1c(F)c(F)c(F)c(F)c1F | 3 | 65* | 2 | 12 | 11 | 11 | 81*
COc1ccc(NC(=O)Cn2c(=O)oc3cc(S(=O)(=O)N4CCCC4)ccc32)cc1 | -6 | 1 | -4 | 10 | -4 | 12 | .
CCCCC(=O)Nc1cccc(-c2csc(-c3ccccc3)n2)c1 | -6 | 57* | 35 | 68 | 21 | -1 | 58*
CN(CC(=O)Nc1ccc(Cl)cc1)CC(=O)N1CCc2ccccc21 | . | -2 | . | . | . | . | .
O=C(NCc1cccnc1)Nc1cc(Cl)cc(Cl)c1 | -1 | 85* | 1 | 1 | 54* | 3 | 86*
O=[N+]([O-])c1ccc(/C=C/c2nc3ccc([N+](=O)[O-])cc3[nH]2)cc1 | 11 | 98* | 33 | 17 | -2 | . | 64*
Cc1ccc(O)c(NC(=S)NC(=O)Cc2ccc(Cl)cc2)c1 | 10 | 0 | -2 | 3 | -5 | 11 | .
O=C(CSc1cc([N+](=O)[O-])cc(S(=O)(=O)Cc2ccccc2)c1)NC1CC1 | -2 | 0 | -1 | -15 | -1 | 6 | .
CCC(=O)N1CCc2cc(S(=O)(=O)NCCC(=O)N3CCc4ccccc4C3)ccc21 | 24 | 76* | ? | -9 | 1 | 25 | 61*
CC(=O)C[C@@H](O)CC(=O)[C@@H]1OC(=O)[C@H](C)C/C=C\Cc2ccccc21 | -4 | -2 | . | . | . | -20 | .
CCOC(=O)c1cc2c(ccn2C)n1Cc1ccc(C#N)cc1 | 0 | -1 | 0 | -5 | -5 | 16 | .
O=C(CCS(=O)(=O)c1ccccc1)Nc1ccccn1 | -13 | -2 | 23 | . | -9 | 23 | .
NC(=O)c1ccc(Cn2c(C(=O)c3ccc(Cl)cc3)c3ccccc3[n+]2[O-])cc1 | 0 | 1 | . | -3 | . | 12 | .
CC(=O)c1cccc(N=c2scc(-c3ccc(S(=O)(=O)N4CCOCC4)cc3)n2CCO)c1 | 75* | 97* | ? | 14 | -8 | -2 | 87*
COCC1CCCCN1C(=O)c1cc(COc2ccc3ncccc3c2)on1 (configuration not stated) | 86* | 100* | 17 | 3 | -11 | 23 | 101*
CNc1nc2cc([N+](=O)[O-])c([N+](=O)[O-])cc2nc1NC | 98* | 105* | 6 | 4 | 4 | . | 94*
CC(=O)c1ccc(OCC(=O)c2cc(C)n(-c3ccc4c(c3)OCO4)c2C)cc1 | 62 | 80* | 6 | 1 | 0 | 21 | 85*
CC1=NN(/C(=N\c2nnc(C)s2)Nc2ccc(C)cc2)[C@H](c2ccc(C)cc2)S1 | -2 | -1 | 24 | -7 | -10 | -3 | .
Cc1cccc(OCC(=O)Nc2ccncc2)c1C | . | 82* | 32 | -3 | -4 | 10 | 87*
N#CC(c1ccc(Cl)cc1)N1CCOCC1 (configuration not stated) | -5 | 1 | -14 | 5 | 1 | -19 | .
CCN1C(=O)CC(N2CCN(CC(=O)NC(C)C)CC2)C1=O (configuration not stated) | -2 | -2 | -3 | -10 | -9 | 13 | .
CCCCCCNCC(=O)N1CCC(Cc2ccccc2)CC1 | 7 | 86* | 6 | -12 | 8 | 40 | -3 | MPTP swell DR=11*;MPTP cs DR=45*
Cc1cccc(NC(=S)NC(NC(=O)OCc2ccccc2)C(Cl)(Cl)Cl)c1 (configuration not stated) | 10 | 74* | -7 | 34 | 14 | 19 | 80*
SMILES | Beta apoptosis | MPTP inh | Calb FLC | CSC inhib | SKKanGAS inh | Mdm2 MdmX PPI | Rh123 counter | others
COc1ccc(/C=N/NC(=O)c2ccc(CSc3nc(C)cc(C)n3)cc2)cc1O | 0 | -1 | -12 | 25 | -2 | 5 | .
CC1(C(=O)NCc2cccc3ccccc23)CCN1CCc1ccccc1 (configuration not stated) | . | 2 | . | . | . | . | .
CCOC(=O)CSc1ccc(S(=O)(=O)N2CCCC2)cc1[N+](=O)[O-] | -1 | -3 | 40 | -11 | -12 | 10 | .
Cc1ccc(Nc2nc(OC(C(F)(F)F)C(F)(F)F)nc(N3CCOCC3)n2)cc1 | 11 | 72* | 5 | -7 | 17 | 21 | 1 | MPTP swell DR=>100;MPTP cs DR=>80
Cc1cc(Cl)ccc1NC(=O)NC1CCN(S(=O)(=O)c2ccc(F)cc2)CC1 | 3 | 59* | -5 | 2 | 0 | 34 | 76*
CCCCCc1ccc(S(=O)(=O)NCCc2ccncc2)cc1 | 8 | 63* | 1 | 7 | -22 | 2 | 83*
Cc1ccc(Cc2cnc(NC(=O)C3CCCO3)s2)cc1 (configuration not stated) | -11 | 0 | 6 | -3 | 4 | -63 | .
CCN(CC)CCN(C(=O)c1ccc([N+](=O)[O-])cc1)c1nc2ccc(OC)cc2s1 | -3 | 2 | -11 | -19 | -5 | -26 | .
CC(C)(CNC(=O)C1CCCN1C(=O)c1cccs1)N1CCOCC1 (configuration not stated) | -2 | 1 | -32 | . | 6 | -17 | .
CCOC(=O)c1sc(-c2ccccc2)cc1N | -4 | 4 | -49 | 3 | -4 | -57 | .
COC(=O)[C@H](Cc1ccccc1)N(C)S(=O)(=O)c1cccc(S(=O)(=O)N(C)[C@@H](Cc2ccccc2)C(=O)OC)c1 | 2 | 3 | 1 | 5 | -1 | 16 | .
S=C(Nc1ccccc1)Nc1cccc(Br)c1 | -3 | 90* | 1 | . | -23 | -18 | 102*
Cc1cc(Cl)ccc1OCC(=O)Nc1ccncc1 | 0 | 80* | 7 | 3 | 1 | 16 | 79*
CNC(=S)N/N=C/C1=CCC2CC1C2(C)C (configuration not stated) | -7 | -6 | -33 | -16 | -6 | 21 | .
O=C(CSc1nc2ccc([N+](=O)[O-])cc2[nH]1)c1ccc2ccccc2c1 | 6 | 99* | 42 | . | 12 | 0 | 68*
O=C(Nc1ccc(Br)cc1)c1cc([N+](=O)[O-])cc([N+](=O)[O-])c1 | 35 | 102* | -5 | 28 | 13 | 27 | 86*
CC(C)NC(=O)c1ccccc1NC(=O)/C=C/c1ccc([N+](=O)[O-])cc1 | 1 | 0 | 8 | -13 | -7 | 39 | .
COc1ccc(C(=O)/C=C/c2cccc(OCc3ccccc3)c2)cc1CSCC(=O)O | 0 | 6 | 27 | 13 | 38 | 37 | .
CC(=O)CCc1ccc(OCC(O)CNCCOc2ccc(C)cc2)cc1 (configuration not stated) | 0 | 74* | 1 | -9 | 0 | -25 | -9 | MPTP swell DR=i;MPTP cs DR=>80
